Source: PubChem (The Scripps Research Institute Molecular Screening Center)
Most compounds without a hit are left out; they make up all but 3.5% or so of the library.
TEAD-YAP inh = TEAD-YAP interaction inhibition, primary screen, TEAD-YAP interaction inhibitor project, luminescence, HEK-TIYL cells | TEAD-Gal4/YAP UAS-luciferase luminescence | inhibition, % at 9.12 µM | 640,000 compounds, 1.4% hits; in the data active = inhibition above about 32%;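 also: 0% = median of test compound wells and 100% = reference inhibitor wells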
MITF inh = MITF inhibitors, primary screen, biochemical, AlphaScreen, human; Microphthalmia-associated transcription factor (Homo sapiens), O75030; AlphaScreen MITF homodimerization, bead proximity signal; inhibition, % at 2.6 µM; 650,000 compounds, 0.91% hits; AID 1259374, 2018; in the data active = inhibition above about 50%;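 also: 0% = vehicle wells with protein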
FBW7 act = FBW7 E3 ligase activators, primary screen, biochemical, AlphaScreen, human | 650,000 compounds, 0.13% hits | AID 1259310, 2017 | normalized activity (activation), % at 26.1 µM | AlphaScreen FBW7–phospho-cyclin E peptide binding, activator screen | F-box/WD repeat-containing protein 7 (Homo sapiens), Q969H0; in the data active = normalized activity above about 1.9%;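 also: purified mutant Fbw7 with reduced substrate affinity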
GPR151 ag = activators of human GPR151, primary screen, cell-based, PathHunter beta-arrestin, luminescence; 650,000 compounds, 1% hits; AID 1508602, 2020; PathHunter beta-arrestin GPR151 cells; activation, % at 11.2 µM; G-protein coupled receptor 151 (Homo sapiens), Q8TDV0; in the data active = activation above about 4.9%;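 also: 0% = median of compound wells and 100% = cells with positive control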
Target sequence (Q8TDV0 whole entry, looked up): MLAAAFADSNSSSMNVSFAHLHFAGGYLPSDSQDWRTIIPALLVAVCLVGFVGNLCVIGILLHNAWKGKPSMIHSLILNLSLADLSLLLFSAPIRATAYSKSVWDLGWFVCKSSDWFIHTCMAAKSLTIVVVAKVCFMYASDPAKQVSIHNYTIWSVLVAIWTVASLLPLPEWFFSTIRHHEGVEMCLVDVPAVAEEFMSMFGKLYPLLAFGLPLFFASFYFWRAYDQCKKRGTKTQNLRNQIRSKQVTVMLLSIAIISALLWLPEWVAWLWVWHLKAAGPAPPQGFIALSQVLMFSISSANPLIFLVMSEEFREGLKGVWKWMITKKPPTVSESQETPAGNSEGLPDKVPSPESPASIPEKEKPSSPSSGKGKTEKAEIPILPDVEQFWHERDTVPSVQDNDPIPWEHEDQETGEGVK
GPR151 confirm = GPR151 activators, triplicate retest, confirmation, cell-based, PathHunter beta-arrestin, luminescence. shares compounds with GPR151 ag. GPR151 PathHunter beta-arrestin cells, 90 min; % of EA-reagent control over plate median. activation, % at 11.2 µM. 6,700 tested, under 10 active;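 active = mean percent activation across replicates above the confirmation screen cutoff of 4.91%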
GPR119 ag = GPR119 activators in beta-arrestin cells, counter-screen for GPR151 activator project, cell-based, PathHunter beta-arrestin, luminescence, triplicate; shares compounds with GPR151 ag; 90 min; 0 = compound-well median, 100 = enzyme-acceptor control; activation, % at 11.2 µM; 6,700 compounds, 0.3% hits; AID 1508611, 2020;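 active = mean percent activation in the counterscreen above 29.09%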;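 also: counterscreen on off-target GPR119 to flag nonselective hits from the GPR151 activator screen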
Numbers without * were called inactive; . = no result given.

SMILES	TEAD-YAP inh	MITF inh	FBW7 act	GPR151 ag	GPR151 confirm	GPR119 ag
CCOC(=O)c1ccc(CN(Cc2ccc(C)cc2)S(=O)(=O)c2ccc(F)c(C(=O)Nc3ccc(F)c(F)c3)c2)cc1	-12.8	17.0	0.5	-1.1	.	.
O=C(N/N=C/c1ccccc1O)c1cccc(Br)c1	-13.0	9.2	0.0	-0.3	.	.
Cc1ccc(S(=O)(=O)N2CCN(CC(O)COC(C)(C)C)CC2)cc1 (centres undefined)	8.1	26.5	-0.1	-0.4	.	.
CCOC(=O)c1[nH]c(=O)[nH]c1CSc1nc2ccccc2[nH]1	-0.9	-15.4	0.0	10.6*	0.8	5.6
COc1cc(-c2cn3c(NC(=O)c4cccs4)c(C)nc3cn2)cc(OC)c1OC	-4.6	-5.7	0.0	5.3*	0.6	11.2
COc1ccccc1CN1CCC(C(=O)N2CCCC2)CC1	-8.4	45.2	-0.1	-1.3	.	.
CCN1C=CC=C/C1=C1\SC(=S)N(C)C1=O	1.7	11.9	0.0	7.3*	-1.7	-9.4
NC(=O)c1cc(NC(=O)c2ccco2)ccc1N1CCCCC1	-39.6	-5.5	0.2	6.5*	0.1	10.2
COc1ccc2cc3cc(C(=O)NCCCN4CCCCCC4)oc3nc2c1	-13.7	-15.3	-0.7	0.1	.	.
Cc1nc2ccc(C(=O)N3CCCC(CCC(=O)N(C)CCc4ccccn4)C3)cc2[nH]1 (centres undefined)	8.0	0.7	0.0	-0.9	.	.
CSc1nc2sccn2c(=O)c1C(=O)NCc1ccccc1Oc1ccccc1	7.5	6.1	0.3	17.3*	1.7	5.7
COc1ccc2cc(/C=N/Nc3ccccn3)c(Cl)nc2c1	-3.2	2.6	0.5	12.5*	-0.4	-4.5
COc1ccc(-c2noc(N3CCCC(C(=O)NC4CCCc5ccccc54)C3)n2)cc1 (centres undefined)	6.8	-2.6	0.0	5.6*	0.7	-1.5
CCOC(=O)/C(Cl)=N\Nc1ccccc1	16.1	31.4	0.0	0.4	.	.
O=C(NC(c1ccccc1)c1ccc2cccnc2c1O)c1ccccc1 (centres undefined)	22.0	23.9	-1.5	0.7	.	.
Cc1ccc(S(=O)(=O)N2C(=O)CCC2C(=O)O/N=C(\N)c2ccccc2)cc1 (centres undefined)	-10.3	5.4	-0.1	8.4*	-0.3	-4.2
COc1cccc2cc(-c3nc4ccccc4[nH]3)c(=Nc3ccccc3)oc12	-39.5	6.9	0.0	-1.5	.	.
Cc1ccc(N2C(=O)c3ccc([N+](=O)[O-])cc3C2=O)cc1Cl	13.9	5.7	-0.1	0.3	.	.
CC(O)(C#CC(O)c1cccs1)C1CC1 (centres undefined)	7.4	-6.8	0.1	0.2	.	.
Cn1cc(CN2CCOCC2)c(-c2ccc3c(c2)OCCO3)n1	11.3	-0.7	-0.1	9.2*	-0.1	3.1
COc1cccc(-c2cc(=O)c3ccccc3o2)c1N	-53.0	-11.2	0.0	-1.5	.	.
CCCCNCCOCCOc1cccc(C(C)C)c1	-5.2	-2.0	0.6	0.0	.	.
NNC(=O)c1ccc(-c2ccc([N+](=O)[O-])cc2)o1	7.2	-1.6	0.0	0.0	.	.
COc1ccc(/C=N/NC(=O)c2n[nH]c3c2CCCC3)cc1OC	26.0	-3.4	0.1	1.6	.	.
O=C1NC2(Nc3ccccc31)C(=O)N(Cc1cccc3ccccc13)c1ccccc12 (centres undefined)	-1.4	4.4	0.0	0.4	.	.
SMILES	TEAD-YAP inh	MITF inh	FBW7 act	GPR151 ag	GPR151 confirm	GPR119 ag
O=C(NC(=S)Nc1ccc(Br)cn1)c1cccc(F)c1	-60.5	8.5	0.1	-1.4	.	.
Cc1nn(C)c(C)c1-c1nc(NCCCN2CCCC2=O)c2ncn(-c3ccccc3)c2n1	17.6	-6.7	0.1	0.0	.	.
CC1=C(C(=O)N2CCCCC2)C(c2cccc(Br)c2)C2=C(CC(C)(C)CC2=O)N1 (centres undefined)	-6.0	-2.0	-0.2	0.1	.	.
CCN(CC)c1ccc2cc(C=O)c(=O)oc2c1	8.3	11.2	-0.2	-0.1	.	.
COc1cccc(NC2=NCC(=O)N2Cc2ccc(F)cc2)c1	-16.5	-5.5	-0.2	6.0*	1.0	9.2
CCOC(=O)N1CCN(C(=O)Cn2nnnc2CN2CCCCCC2)CC1	-1.9	1.9	0.0	-0.6	.	.
COc1ccc(C(=O)Nc2ccnn2C2CCN(Cc3ccon3)CC2)cc1	14.3	1.6	-0.2	-0.7	.	.
Cc1cc(Cl)ccc1OCCCC(=O)NNC(=O)Cn1cnc2ccccc2c1=O	7.0	-4.1	0.0	0.9	.	.
CCn1c(N)c(C(=O)NCC2CCCO2)sc1=S (centres undefined)	-4.7	-18.1	0.1	5.6*	0.8	7.2
Cc1ccc(/C=C/C(=O)Nc2ccc(C(N)=O)cc2)cc1	-26.3	13.2	-0.1	1.5	.	.
O=C(OCc1ccccc1)c1cc(Cl)ccc1[N+](=O)[O-]	5.5	4.1	-0.2	-1.2	.	.
COc1ccc(OC)c(C2=NOC(C(=O)NCc3ccccc3)C2)c1 (centres undefined)	15.7	16.1	-0.2	0.6	.	.
O=S(=O)(c1ccccc1)N1CCN(Cc2cccs2)CC1	-4.0	-6.9	-0.1	-1.1	.	.
CCOC(=O)n1nc(Cc2ccncc2)c2ccccc2c1=O	-0.8	12.4	-0.1	5.2*	0.5	7.2
CNC(=O)C1=C(C)NC(=S)NC1c1ccccc1OC (centres undefined)	2.2	1.9	0.0	9.5*	-0.6	-12.9
O=C(c1ccccc1NS(=O)(=O)c1ccc(Br)s1)N1CCCC1	2.3	14.8	0.0	5.0*	-1.2	-7.2
CC(C)C(=O)Nc1ccc(S(=O)(=O)NCC2(c3ccccc3)CCOCC2)cc1	-6.9	-0.4	0.2	5.2*	-0.3	-5.4
Cn1c(=O)c2c(ncn2CC(O)CN2C(=O)c3ccccc3S2(=O)=O)n(C)c1=O (centres undefined)	4.7	7.5	-0.1	6.0*	-0.3	-12.8
CCC(C)c1ccccc1OCCON1C(=O)CCC1=O (centres undefined)	7.6	-21.1	-0.1	7.1*	1.7	2.0
COc1ccc(CN(C)CCN(C)C)c(OC)c1C	4.2	9.3	0.0	6.6*	0.6	-0.4
Cc1[nH]n(-c2ccccc2)c(=S)c1/C=N/c1ccccn1	6.4	-7.6	-0.1	5.9*	0.4	4.9
O=C1CCCc2nc(N3CCN(Cc4ccccc4)CC3)ncc21	-6.4	13.8	0.1	6.9*	0.2	8.5
